Experimental data published in PubChem BioAssay (NCI).
Where “and” joins values, the source holds several entries; their conditions need not be identical. Equal entries are not always repeated. About 83,000 compounds went through this panel and 20% of them were active in at least one assay; those are over-represented in the sample as a whole.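 Results are percent growth after 48 hours of single-concentration exposure. 100 means growth as in untreated cells, lower positive values show inhibition; negative values down to -100 show cell death.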 Calls of active or inactive are those of the source. Rule for the calls: active = growth percent below 10; inactive = the rest.

Tested on: CAKI-1 renal
Experiment: NCI-60 one-dose screen, 48 h (100 = growth as untreated, 0 = no growth, -100 = all killed)
Details: 10 µM unless noted

SMILES	growth
COc1cc2c(c(OC)c1OC)-c1ccc(OC)c(=O)cc1[C@@H](NC(C)=O)CC2	36.5% (inactive) and 21% (inactive) and 20.3% (inactive)
CCN(CC)CCCC(CNc1ccnc2cc(Cl)ccc12)c1ccc(Cl)cc1 (stereo not drawn)	-64.4% (active) and -63.6% (active)
N#CCCOc1ccccc1	91.6% (inactive)
COc1ccc(/C(C#N)=C/c2ccccn2)cc1	101% (inactive) and 126% (inactive)
CCN(CC)C(=S)SSC(=S)N(CC)CC	76.4% (inactive) and 87.5% (inactive)
Nc1ccc(N=Nc2ccc(S(=O)(=O)O)cc2)cc1S(=O)(=O)O	79.6% (inactive) and 88.4% (inactive)
CCN(CC)CCOc1ccc2c(c1)C(=O)c1cc(OCCN(CC)CC)ccc1-2	85.7% (inactive)
O=C1OC2(c3ccccc31)c1ccc(O)c(O)c1Oc1c2ccc(O)c1O	104% (inactive) and 114% (inactive)
O=S(=O)(Nc1ccccc1)C1CCCCC1	86.5% (inactive) and 98.7% (inactive)
CCNC(=O)Nc1ccc(-c2nc3c(c(N4CCOC[C@@H]4C)n2)CCN(C2COC2)C3)cc1	67.1% (inactive) and 0.578% (active)
CC(C)Cc1ccc(C(C)C(=O)NCc2ccc(Cn3c(=O)sn(CCCCl)c3=O)cc2)cc1 (stereo not drawn)	87.1% (inactive) and -86.6% (active)
OCc1ccccn1	101% (inactive)
Nc1ncnc2c1ncn2C1CC(O)C(CO)O1 (stereo not drawn)	103% (inactive) and 100% (inactive)
CCCCCCCCCCCCCCCc1cc(O)ccc1N	68.2% (inactive) and 1.52% (active)
Cc1ccc2nc3c(nc2c1)-c1cccc2cccc-3c12	79.1% (inactive)
O=[N+]([O-])c1ccc(/C=N\NC(=S)Nc2ccc(F)cc2)cc1	97.1% (inactive) and 106% (inactive)
CCN(CC)C(=O)c1cccnc1	97.4% (inactive)
CN1CCN(CCC=C2c3ccccc3Sc3ccc(S(=O)(=O)N(C)C)cc32)CC1	48.5% (inactive) and 94.9% (inactive)
Oc1nc(NCCc2ccccc2)sc1/C=C1\C=Nc2ncccc21	54.8% (inactive) and 37.4% (inactive)

SMILES	growth
COc1cc2nc(N3CCN(C(=O)C4COc5ccccc5O4)CC3)nc(N)c2cc1OC (stereo not drawn)	103% (inactive) and 82.2% (inactive) and 87.4% (inactive)
c1ccc2cc(C[n+]3ccn(Cc4ccc5ccccc5n4)c3)ccc2c1	96.2% (inactive)
COc1ccc(Cn2c(NCCN=C(N)N)nc(=O)n(Cc3ccc(F)cc3)c2=O)cc1	95.2% (inactive) and 86.5% (inactive)
O=C(N/N=C/c1cccc2ccccc12)C1CC1	108% (inactive) and 90% (inactive)
CC(C)CNC(=O)c1ccccc1C(=O)NC1(C(=O)NCC(C)C)CCCC1	90.6% (inactive) and 98% (inactive)
Cn1c(=O)n(-c2ccc(C(C)(C)C#N)cc2)c2c3cc(-c4cnc5ccccc5c4)ccc3ncc21	5.77% (active) and -2.85% (active)
CN(C)c1ccc(C(Cc2ccc3ccccc3n2)Cc2ccc3ccccc3n2)cc1	26.1% (inactive) and 74.9% (inactive)
Cc1ccc(S(=O)(=O)Nc2ccc3cc([N+](=O)[O-])ccc3c2[N+](=O)[O-])cc1	57.8% (inactive) and 69.4% (inactive)
NS(=O)(=O)c1cc2c(cc1Cl)NC(C(Cl)Cl)NS2(=O)=O (stereo not drawn)	98.8% (inactive) and 95.4% (inactive)
Nc1ccccc1Nc1ccccc1	73.3% (inactive)
c1ccc2c(CC3=NCCN3)cccc2c1	92.9% (inactive)
Clc1ccc(NC(Nc2ccc(Cl)cc2)C(Cl)(Cl)Cl)cc1	66% (inactive)
CCOc1ccc2c(S(=O)(=O)O)cccc2c1[N+](=O)[O-]	87% (inactive) and 96.1% (inactive)
CCN(CC)CCCC(C)N(Cc1ccccc1)CC(O)c1ccc(Cl)cc1 (stereo not drawn)	109% (inactive)
Cn1cnc([N+](=O)[O-])c1Sc1ncnc2nc[nH]c12	49.2% (inactive) and 75.8% (inactive)
Nc1nc2ncc(CNc3ccc(C(=O)N[C@@H](CCc4nn[nH]n4)C(=O)O)cc3)nc2c(=O)[nH]1	93% (inactive) and 101% (inactive)
Oc1c(Cl)cc(Cl)cc1Sc1cc(Cl)cc(Cl)c1O	17.9% (inactive) and 11.7% (inactive) and 62.8% (inactive)
O=S1(=O)CC(Br)C(Br)C1 (stereo not drawn)	45.1% (inactive) and 65.5% (inactive)
CN(C)c1ccc2nc3ccc(N)cc3[n+](-c3ccccc3)c2c1	94.2% (inactive) and -40.5% (active)
